Hits are enriched below; roughly 7.3% of the tested compounds scored in any of these assays.
FLuc counter – counter-screen for miR-21 project: firefly luciferase inhibitors or activators | P08659 | purified FLuc, Km substrates, luminescence inhibition | Potency, µM (top dose mostly 57.5 µM), hits mostly inhibitors | 6.9% of 360,000 active; note: nearly all actives have a fitted effect of over 55% in size
Target sequence (P08659 whole entry, looked up): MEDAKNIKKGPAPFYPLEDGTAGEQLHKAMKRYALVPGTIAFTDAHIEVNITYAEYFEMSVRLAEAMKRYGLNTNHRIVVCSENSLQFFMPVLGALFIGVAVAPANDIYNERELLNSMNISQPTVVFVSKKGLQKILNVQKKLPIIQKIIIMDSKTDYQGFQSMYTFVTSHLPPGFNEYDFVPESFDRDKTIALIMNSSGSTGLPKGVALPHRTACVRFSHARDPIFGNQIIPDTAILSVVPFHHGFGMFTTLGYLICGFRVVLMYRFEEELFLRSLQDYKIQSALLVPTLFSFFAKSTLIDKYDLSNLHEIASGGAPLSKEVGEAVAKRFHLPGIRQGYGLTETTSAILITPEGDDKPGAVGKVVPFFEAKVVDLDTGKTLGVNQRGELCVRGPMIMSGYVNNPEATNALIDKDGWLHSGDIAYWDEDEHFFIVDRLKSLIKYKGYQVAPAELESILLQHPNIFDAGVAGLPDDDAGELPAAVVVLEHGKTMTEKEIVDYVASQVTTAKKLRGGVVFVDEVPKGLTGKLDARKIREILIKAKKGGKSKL
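Biochemical qHTS of compounds, final roughly 60 µM downward over six points, against 10 nM purified firefly luciferase using Km concentrations of substrates (10 uM D-luciferin, 10 uM ATP) in Tris acetate pH 7.5 buffer; luminescence output.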
SMN2 splice enh – increases expression of the SMN2 splice variant | HEK293 SMN2-luciferase splicing reporter, luminescence, 30-36 h | Potency, µM (doses to about 46.1 µM), actives largely listed as activators | 2.8% of 210,000 active | AID 1458; note: nearly all actives have a fitted effect of over 55% in size
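HEK293 cells carry an SMN2 […]–luciferase reporter in which exon 7 inclusion puts luciferase in frame. Cells were plated 10-12 h before compound addition, then incubated 30-36 h at 37C. ONE-Glo luminescence was read; sodium butyrate at 4.5 mM final served as control.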
ELG1 genotoxic – genotoxicity induction in ELG1-luciferase HEK293T cells. HEK293T ELG1-luciferase reporter, luminescence, 16 h. Potency, µM (top dose mostly 46 µM), actives largely listed as activators. 1.3% of 330,000 active; note: nearly all actives have a fitted effect of over 60% in size
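Genotoxicity was scored as increased ELG1-luciferase reporter signal, measured by ONE-Glo luminescence (30 min, room temperature). Compound or vehicle exposure of the HEK293T reporter cells lasted 16 hr at 37°C.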
NPC1 prom act – NPC1 promoter activation; 2.4% of 320,000 active; Huh7 NPC1 promoter luciferase reporter, 24 h; Potency, µM (doses to about 9.22 µM), usual class: activators; note: nearly all actives have a fitted effect of over 60% in size
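Stable NPC1-promoter luciferase Huh7 line; cpd (DMSO) 24 h, 37 °C, 5% CO2; Amplite luciferase reagent 10 min RT; luminescence readout. qHTS format.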
Rab9 promoter act – Rab9 promoter activation. Huh7 Rab9 promoter-luciferase reporter, luminescence, 24 h. Potency, µM (top dose mostly 9.22 µM), actives largely listed as activators. 2.8% of 320,000 active; note: nearly all actives have a fitted effect of over 60% in size
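Promoter activation is measured as luciferase luminescence in Huh7 cells stably transfected with a Rab9 promoter–luciferase construct, following 24 h compound exposure at 37 °C and 10 min reagent incubation at ambient temperature.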
Luc counter – counter-screen: inhibitors of Kinase-Glo firefly luciferase. Q27757. Kinase-Glo luciferase, ATP luminescence, 8 min. Potency, µM (titrated, usually from 38.3 µM), usual class: inhibitors. 0.28% of 200,000 active; note: nearly all actives have a fitted effect of over 60% in size
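Luminescence was the read-out, taken after 8-minute incubation at ambient temperature. Luciferase turned over luciferin with 10 uM ATP in imidazole pH 7.2 buffer containing KCl, MgCl2, Tween 20 and BSA.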
A number is an active result; [ ] = dose if it differs, or a comment. Calls come from the whole dose curve; as a rule, active = well fitted curve in the direction sought with a large enough effect; inconclusive = small, poorly fitted or top-dose-only effect, or another doubt; inactive = no such curve, though single readings can be large; an effect the other way counts as inactive or inconclusive.

How did O=c1cc(-c2ccc(O)cc2)oc2ccccc12 do in these assays?
FLuc counter: 11µM; SMN2 splice enh: inconclusive; ELG1 genotoxic: inconclusive; NPC1 prom act: inconclusive; Rab9 promoter act: inconclusive; Luc counter: inactive

How did CCN(CC)CCNC(=O)c1cn(-c2ccccc2)nc1-c1cccs1 do in these assays?
FLuc counter: inactive; SMN2 splice enh: inactive; ELG1 genotoxic: inactive; NPC1 prom act: inactive; Rab9 promoter act: inactive; Luc counter: inactive

Results for CC(=O)c1c(C)[nH]c(C(=O)OCC(=O)Nc2ccc(Cl)c(S(=O)(=O)N(C)C)c2)c1C ?
FLuc counter: inactive; ELG1 genotoxic: inactive; NPC1 prom act: inactive; Rab9 promoter act: inactive

Results for CN=Cc1nc(-c2ccccc2)oc1O ?
FLuc counter: 17µM; SMN2 splice enh: 11µM; ELG1 genotoxic: inconclusive; NPC1 prom act: 3.5µM; Rab9 promoter act: 2.5µM; Luc counter: inactive

What do the screens show for `O=C(CCl)Nc1ccc(N=Nc2ccccc2)cc1`?
FLuc counter: 6µM; SMN2 splice enh: inactive; ELG1 genotoxic: inactive; NPC1 prom act: inactive; Rab9 promoter act: inactive; Luc counter: inactive

How did CCOC(=O)N1CCN(c2ccc(C(=O)c3ccccc3)cc2F)CC1 do in these assays?
FLuc counter: 21µM; SMN2 splice enh: inactive; ELG1 genotoxic: inactive; NPC1 prom act: inconclusive; Rab9 promoter act: inactive; Luc counter: inactive

Results for Cc1cnc(CNc2ncncc2-c2ccccc2CN(C)C)cn1 ?
SMN2 splice enh: inactive; Luc counter: inactive

How did CCn1ncc(/C=C/C(=O)c2ccccc2)c1C do in these assays?
FLuc counter: inconclusive; SMN2 splice enh: inconclusive; ELG1 genotoxic: inconclusive; NPC1 prom act: inconclusive; Rab9 promoter act: inconclusive; Luc counter: 10µM

Results for O=C(c1cc2cc([N+](=O)[O-])ccc2oc1=O)n1cccn1 ?
FLuc counter: inactive; SMN2 splice enh: inactive; ELG1 genotoxic: inactive; NPC1 prom act: inactive; Rab9 promoter act: 4µM; Luc counter: inactive

What do the screens show for `CCc1c(C)[nH]n(-c2nc(-c3ccccc3)cs2)c1=O`?
FLuc counter: inconclusive; SMN2 splice enh: inactive; ELG1 genotoxic: inactive; NPC1 prom act: inactive; Rab9 promoter act: inactive; Luc counter: inactive

How did CCN1CCCC(NC(=O)c2scc3c2CCCC3)C1 (centres undefined) do in these assays?
FLuc counter: inactive; SMN2 splice enh: inactive; ELG1 genotoxic: inactive; NPC1 prom act: inactive; Rab9 promoter act: inactive; Luc counter: inactive

Results for COc1ccc(OCc2nc(-c3ccc(OC)c(OC)c3)no2)cc1 ?
FLuc counter: inactive; SMN2 splice enh: inactive

How did CC(=O)c1ccc(NC(=O)c2noc3c2CCCCC3)cc1 do in these assays?
FLuc counter: 7.6µM; SMN2 splice enh: 8.9µM; ELG1 genotoxic: 2.9µM; NPC1 prom act: 1.1µM; Rab9 promoter act: 2µM; Luc counter: inactive

What do the screens show for `CCCN(CCC)C(=O)c1c(NC(=O)CC)sc2c1CCCCC2`?
FLuc counter: inactive; SMN2 splice enh: inactive; ELG1 genotoxic: inactive; NPC1 prom act: inactive; Rab9 promoter act: inactive; Luc counter: inactive

What do the screens show for `CCCc1cc(=O)oc2cc(C)c3c(C(C)(C)C)coc3c12`?
FLuc counter: inactive; SMN2 splice enh: inactive

How did COCOc1ccc(OC)cc1C(=O)C1O[C@H]1c1ccc(OC)c(Br)c1 (some centres undefined) do in these assays?
SMN2 splice enh: inactive; Luc counter: inactive

How did COc1cc(-c2nc3ccccn3c2/N=C/c2ccc(F)cc2)ccc1O do in these assays?
FLuc counter: inconclusive; SMN2 splice enh: inactive; ELG1 genotoxic: inactive; NPC1 prom act: inactive; Rab9 promoter act: inactive; Luc counter: inactive

Results for O=C1C(c2ccccc2)=[N+]([O-])c2ccccc21 ?
FLuc counter: 12µM; ELG1 genotoxic: inconclusive; NPC1 prom act: inactive; Rab9 promoter act: inactive

How did CCOc1ccc(CC(=O)N/N=C/c2cccnc2)cc1 do in these assays?
FLuc counter: inactive; ELG1 genotoxic: inactive; NPC1 prom act: inactive; Rab9 promoter act: inactive

How did CC(C)n1c(C(=O)OCC(=O)NCc2ccc3c(c2)OCO3)cc2sccc21 do in these assays?
FLuc counter: inactive; SMN2 splice enh: inactive; ELG1 genotoxic: inactive; NPC1 prom act: inactive; Rab9 promoter act: inactive; Luc counter: inactive

Results for Cc1ccsc1-c1nc(CN2CCN(C)C(=O)[C@@H]2C)c(C)o1 ?
FLuc counter: inactive; ELG1 genotoxic: inactive; NPC1 prom act: inactive; Rab9 promoter act: inactive; Luc counter: inactive

What do the screens show for `O=C(Cc1ccc(Cl)cc1)Nc1ccc(C(=O)N2CCCCC2)cc1`?
FLuc counter: 26.9µM; ELG1 genotoxic: inactive; NPC1 prom act: inactive; Rab9 promoter act: inactive

How did CC(=O)N1CCCc2cc(S(=O)(=O)N3CCC(C(=O)Nc4c(C)cccc4C)CC3)ccc21 do in these assays?
FLuc counter: inactive

What do the screens show for `O=C(O)c1ccc(/C=C2\CCCc3c2nc2ccccc2c3C(=O)O)cc1`?
FLuc counter: inactive; ELG1 genotoxic: inactive; NPC1 prom act: inactive; Rab9 promoter act: inactive

What do the screens show for `Nc1c(C(=O)Nc2cccc(C(=O)O)c2)sc2nc3c(cc12)CCCC3`?
FLuc counter: 0.067µM; ELG1 genotoxic: inconclusive; NPC1 prom act: inconclusive; Rab9 promoter act: 1.3µM

How did Cc1ccc(/C(N)=N/OC(=O)CCC2CCCCC2)cc1 do in these assays?
FLuc counter: 19µM; SMN2 splice enh: inactive; ELG1 genotoxic: inactive; NPC1 prom act: inactive; Rab9 promoter act: inactive; Luc counter: inactive

How did COc1ccccc1C(C[N+](=O)[O-])c1c[nH]c2ccccc12 (centres undefined) do in these assays?
FLuc counter: inactive; ELG1 genotoxic: inactive; NPC1 prom act: inactive; Rab9 promoter act: inactive

How did O=C(Cc1ccccc1[N+](=O)[O-])NCc1ccc(Cl)cc1 do in these assays?
FLuc counter: 16.9µM; SMN2 splice enh: 20µM; ELG1 genotoxic: inconclusive; NPC1 prom act: inconclusive; Rab9 promoter act: inconclusive; Luc counter: inactive

How did Cc1cccc(CCNC(=O)c2ccc3c(c2)nc2n3CCOC2)c1 do in these assays?
FLuc counter: 15µM

What do the screens show for `O=C1c2ccccc2C(=O)C1c1ccc2ccccc2n1`?
FLuc counter: 0.17µM; SMN2 splice enh: 1µM; ELG1 genotoxic: 0.13µM; NPC1 prom act: inconclusive; Rab9 promoter act: 1µM; Luc counter: inactive

Results for CCOc1ccc(C(=O)NCC(=O)OCC(=O)Nc2cccc(S(=O)(=O)N3CCCC3)c2)cc1 ?
FLuc counter: 4.3µM; ELG1 genotoxic: inactive; NPC1 prom act: inactive; Rab9 promoter act: inactive

What do the screens show for `C/C(=N\Nc1cccc([N+](=O)[O-])c1)c1ccccc1O`?
FLuc counter: 19µM; ELG1 genotoxic: inconclusive; NPC1 prom act: inactive; Rab9 promoter act: inconclusive

Assay outcomes as filed in PubChem.
